# Experimental data: PubChem BioAssay (NCI)
# About 79,000 compounds went through this panel and 15% of them were active in at least one assay; those are over-represented in the sample as a whole. A number with no mark means an inactive call. Activity calls are given as the source filed them. Cut-off read from the data, not from the text of the source: active = growth inhibition above about 70%; inactive = the rest.
# Legend:
# [1] = NCI Yeast Anticancer Drug Screen. Data for the rad50 strain (AID 155);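 note: 0% = growth of vehicle-only cultures of the same strain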; settings: S. cerevisiae rad50 strain growth inhibition, stronger effect = higher value
# How it was run: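 A DNA repair-deficient yeast mutant serves as the test organism; compound-induced growth inhibition is calculated against vehicle-treated cells.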
# [2] = NCI Yeast Anticancer Drug Screen. Data for the mec2-1 strain (AID 157); settings: S. cerevisiae mec2-1 strain, stronger effect = higher value
# How it was run: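 Vehicle-treated cultures served as reference for growth inhibition of compound-exposed mec2-1 yeast.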
# [3] = NCI Yeast Anticancer Drug Screen. Data for the sgs1 mgt1 strain (AID 161);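 note: 0% = growth of cultures given vehicle only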; settings: S. cerevisiae sgs1 mgt1 strain, stronger effect = higher value
# How it was run: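 Genetically altered yeast, compound exposure, growth inhibition relative to vehicle.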
# [4] = NCI Yeast Anticancer Drug Screen. Data for the cln2 rad14 strain (AID 165);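 note: 0% = growth equal to vehicle treated cultures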; settings: S. cerevisiae cln2 rad14 strain, stronger effect = higher value
# How it was run: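 Each compound was tested on cln2 rad14 yeast. Inhibition of growth was calculated against vehicle-exposed controls.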
# [5] = NCI Yeast Anticancer Drug Screen. Data for the bub3 strain (AID 167); settings: S. cerevisiae bub3 mutant strain, stronger effect = higher value
# How it was run: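 Inhibition values come from growth of compound-treated mutant yeast normalised to vehicle-treated controls.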
# [6] = NCI Yeast Anticancer Drug Screen. Data for the mlh1 rad18 strain (AID 175); settings: S. cerevisiae mlh1 rad18 strain growth inhibition, stronger effect = higher value
# How it was run: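 Vehicle-treated cultures served as the reference for growth inhibition in a yeast strain carrying DNA damage repair alterations exposed to each compound.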
# [7] = at 5.0 µM (retest, dose inferred, filed as 0.5)
# [8] = at 50.0 µM (retest, dose inferred, filed as 5.0)
SMILES,"growth inhibition [1, 7]","growth inhibition [1, 8]",growth inhibition ([1]; at 50.0 µM),"growth inhibition [2, 7]","growth inhibition [2, 8]",growth inhibition ([2]; at 50.0 µM),"growth inhibition [3, 7]","growth inhibition [3, 8]",growth inhibition ([3]; at 50.0 µM),"growth inhibition [4, 7]","growth inhibition [4, 8]",growth inhibition ([4]; at 50.0 µM),"growth inhibition [5, 7]","growth inhibition [5, 8]",growth inhibition ([5]; at 50.0 µM),"growth inhibition [6, 7]","growth inhibition [6, 8]",growth inhibition ([6]; at 50.0 µM)
O=P(O)(Oc1ccccc1)Oc1ccccc1.[Ag],36%,71% (active),92.2% (active),37%,87% (active),94% (active),99% (active),98% (active),94% (active),70% (active),99% (active),93% (active),100% (active),99% (active),92.8% (active),37%,86% (active),92.3% (active)
O=C1N[C@H]2[C@H](O)[C@H](O)[C@@H](O)[C@H](O)[C@@H]2c2cc3c(c(O)c21)OCO3,12%,70% (active),69%,19%,70% (active),65.8%,17%,58%,67.2%,32%,66%,69%,19%,60%,68.7%,26%,84% (active),58.2%
CCCCSc1ccc(C(SCCN(CC)CC)c2ccccc2)cc1 (stereo unspecified),12%,99% (active),99.8% (active),11%,100% (active),99.8% (active),45%,100% (active),99.8% (active),32%,99% (active),99.8% (active),36%,99% (active),99.7% (active),27%,99% (active),99.7% (active)
COc1ccc([As]=[As]c2ccc(OC)c(I)c2)cc1I (stereo unspecified),98% (active),99% (active),99.7% (active),100% (active),100% (active),99.8% (active),99% (active),100% (active),99.8% (active),98% (active),98% (active),99.8% (active),99% (active),99% (active),99.6% (active),99% (active),99% (active),99.7% (active)
COC12C(COC(N)=O)C3=C(C(=O)C(C)=C(NC(C)C)C3=O)N1CC1NC12 (stereo unspecified),5%,59%,47.6%,10%,72% (active),47.9%,13%,61%,48%,2%,76% (active),52%,1%,35%,30.4%,31%,92% (active),78.6% (active)
CC(C)CC[CH2][Pb]([CH2]CCC(C)C)([CH2]CCC(C)C)[O]C(=O)C(Cl)(Cl)Cl,14%,98% (active),99.1% (active),8%,99% (active),98.9% (active),17%,94% (active),98.4% (active),-1%,95% (active),98.8% (active),2%,98% (active),99% (active),6%,94% (active),98.7% (active)
c1cc2n[pH]nc2cn1 (stereo unspecified),-10%,5%,5.55%,-3%,-8%,11.2%,-2%,-6%,21.2%,5%,-8%,1.2%,-1%,2%,11.6%,6%,6%,43.5%
C[CH2][Sn]([CH2]C)[O][Sn]([Cl])([CH2]C)[CH2]C,51%,96% (active),87.9% (active),35%,97% (active),88.3% (active),37%,97% (active),87.5% (active),19%,91% (active),84% (active),39%,96% (active),83.3% (active),75% (active),97% (active),86.7% (active)
C#CC1(OC(C)=O)CCC2C3CC=C4C=C(OC(C)=O)CCC4(C)C3CCC21C (stereo unspecified),16%,48%,90.5% (active),-1%,17%,40.2%,2%,56%,86.9% (active),10%,15%,-0.6%,1%,3%,13.9%,2%,-4%,61.1%
CCC[CH2][Sn]1([CH2]CCC)[O]CC(Cc2ccccc2)[O]1 (stereo unspecified),31%,96% (active),85.5% (active),22%,98% (active),90.2% (active),54%,98% (active),86.9% (active),32%,95% (active),84.7% (active),55%,98% (active),89.1% (active),39%,97% (active),88.5% (active)
COc1cc(C(=O)[O][Hg][CH2]C2CC(O)CC([CH2][Hg][O]C(=O)c3cc(OC)c(OC)c(OC)c3)O2)cc(OC)c1OC (stereo unspecified),97% (active),98% (active),99.3% (active),98% (active),99% (active),99.6% (active),99% (active),99% (active),99.6% (active),95% (active),96% (active),98.5% (active),97% (active),99% (active),99.1% (active),99% (active),99% (active),98.7% (active)
O=S(=O)(F)c1cc(Cl)c(O)cc1Cl,-143%,16%,78.3% (active),-45%,48%,57.8%,-61%,60%,79.6% (active),-41%,47%,51.5%,-57%,39%,78.2% (active),-114%,45%,83.2% (active)
CCN(CC)CC(=O)c1cc2ccccc2c2ccccc12,36%,97% (active),99.3% (active),14%,93% (active),92.2% (active),47%,97% (active),99.4% (active),2%,82% (active),31.1%,11%,98% (active),99.1% (active),36%,98% (active),99% (active)
O=[N+]([O-])c1ccc([N+](=O)[O-])c2nsnc12,98% (active),97% (active),99.5% (active),90% (active),98% (active),99.5% (active),48%,99% (active),99.3% (active),77% (active),98% (active),99.3% (active),98% (active),98% (active),99.2% (active),79% (active),97% (active),99% (active)
CC[PH+](CC)CC.[Cl][Au],98% (active),98% (active),89.8% (active),99% (active),99% (active),91.4% (active),97% (active),98% (active),91.3% (active),92% (active),99% (active),90.8% (active),99% (active),99% (active),89.8% (active),94% (active),99% (active),90.8% (active)
CN1C2CCC1c1c([nH]c3ccccc13)C2 (stereo unspecified),-22%,-23%,3.25%,-9%,-3%,18.5%,-7%,-10%,20.6%,-19%,-3%,42%,-7%,-1%,6.25%,-7%,-12%,12.4%
Nc1ccccc1O.O.O=C(O)C1[O][Sb][O]C1C(=O)O (stereo unspecified),19%,33%,55.5%,26%,23%,53.5%,12%,25%,27.2%,10%,20%,33.3%,37%,61%,82.4% (active),37%,55%,59.4%
CO[C@@]12[C@@H]3N[C@@H]3CN1C1=C(C(=O)C(N(C)c3ccc(O)cc3)=C(C)C1=O)[C@@H]2COC(N)=O,21%,64%,81.9% (active),24%,70% (active),76% (active),-7%,44%,68.4%,1%,62%,65%,-5%,30%,53.2%,33%,96% (active),83.2% (active)
CC[C@@]1(O)C[C@H](OC2CC(N(C)C)C(O)C(C)O2)c2c(cc3c(c2O)C(=O)c2c(O)ccc(O)c2C3=O)[C@H]1C(=O)OC (stereo partly specified),96% (active),98% (active),91.1% (active),77% (active),98% (active),92.1% (active),88% (active),99% (active),92.5% (active),82% (active),99% (active),88.7% (active),88% (active),99% (active),91.2% (active),94% (active),98% (active),93.2% (active)
Sc1nc2ccccc2s1.Sc1nc2ccccc2s1.Sc1nc2ccccc2s1.Sc1nc2ccccc2s1.[Cl][Rh][Cl],20%,95% (active),95.7% (active),12%,96% (active),98.5% (active),38%,97% (active),93.3% (active),0%,94% (active),97.1% (active),31%,97% (active),96.8% (active),43%,96% (active),97.7% (active)
COc1ccc([Se][Se]c2ccc(OC)cc2OC)c(OC)c1,18%,18%,88.3% (active),23%,23%,89.8% (active),18%,18%,88.5% (active),9%,9%,90% (active),-4%,-4%,89.7% (active),12%,12%,88.4% (active)
CN(C)c1ccc(C(c2c(O)c3ccccc3oc2=O)c2c(O)c3ccccc3oc2=O)cc1,0%,40%,59.2%,-8%,26%,65.6%,4%,42%,60%,-5%,13%,18.5%,-3%,16%,34.3%,-3%,13%,51%
[O]=[Sb]([OH])([OH])[c]1ccc(NC2OC(CO)C(O)C(O)C2O)cc1 (stereo unspecified),0%,-6%,6.45%,0%,-2%,5.65%,-1%,-20%,-13.8%,0%,-12%,-0.2%,2%,-1%,91.8% (active),1%,-3%,-10.4%
[C-]#[O+].[C-]#[O+].[C-]#[O+].[C-]#[O+].[Mo].c1cnc2c(c1)ccc1cccnc12,-2%,0%,81% (active),-8%,-6%,60.4%,-6%,-2%,71.4% (active),-5%,-17%,39.6%,-1%,6%,79.1% (active),-4%,-8%,81.9% (active)
CC1=C(CC/C(C)=C/CCC2(C)CCC([C@H](C)C(=O)O)OO2)C(C)(C)CCC1 (stereo partly specified) (tested in a mixture with another compound),18%,97% (active),90.2% (active),39%,97% (active),93% (active),52%,96% (active),93% (active),46%,97% (active),90.5% (active),9%,97% (active),92.2% (active),51%,96% (active),91.3% (active)
O=C1c2ccccc2CCC1Br (stereo unspecified),-20%,99% (active),99% (active),11%,99% (active),99.1% (active),-3%,98% (active),99.2% (active),-18%,99% (active),98.6% (active),-27%,99% (active),98.7% (active),-13%,99% (active),99% (active)
O=c1oc2ccccc2c(O)c1C(C/C(CCN1CCCC1)=N/O)c1ccccc1 (stereo unspecified),28%,28%,79.8% (active),22%,22%,81.7% (active),16%,16%,76.8% (active),-3%,-3%,64.2%,9%,9%,72.4% (active),10%,10%,79.2% (active)
